Only some compounds are listed: those with a hit (about 3.1% of all), similar ones and a draw of the others.
BoNT A protease – BoNT/A light chain protease inhibitors, primary screen, biochemical, flow cytometry, MLPCN library | Botulinum neurotoxin type A light chain protease (Clostridium botulinum A str. ATCC 3502) | multiplex microsphere protease substrate cleavage | inhibition, % at 10 µM | actives 0.17% (n = 360,000) | AID 588499, 2011
BoNT F protease – BoNT/F light chain protease inhibitors, primary screen, biochemical, flow cytometry, MLPCN library; Botulinum neurotoxin type F light chain protease (Clostridium botulinum); Multiplex microsphere protease cleavage assay; inhibition, % at 10 µM; actives 0.22% (n = 360,000); in the data active means inhibition above about 35%, passing the limit was not always enough; inconclusive means no clear call, values can overlap the other calls
Anthrax LF prot – Bacillus anthracis LF protease inhibitors, primary screen, biochemical, multiplex microsphere, MLPCN library | inhibition, % at 10 µM | actives 0.12% (n = 360,000) | Lethal factor (Bacillus anthracis), P15917 | multiplex microsphere protease cleavage assay
PriA SSB inh – inhibitors of Klebsiella pneumoniae PriA binding to SSB C-terminal tail, primary screen, biochemical, AlphaScreen; AlphaScreen SSBct-PriA binding, biotinylated peptide; actives 0.6% (n = 430,000); AID 1272365, 2023; inhibition, % at 33 µM; PriA–SSB C-terminal tail interaction (Klebsiella pneumoniae); in the data active means inhibition mostly above about 37%, no sharp cut-off; inactive means mostly below about 20%
Autofluor counter – counter-screen for toxin protease inhibitors: compound fluorescence; compound autofluorescence counterscreen, microsphere flow cytometry; stronger effect = higher value; actives 3.1% (n = 360,000); fluorescence intensity (test concentration not listed); in the data active means fluorescence intensity above about 16000; inconclusive means no clear call, values can overlap the other calls
Hits are given with their value; i = inactive; ? = inconclusive; nt = not tested or not shown. Unless noted, no stated cut-off is given here; in the data, active means inhibition above about 30%; inconclusive means no clear call, values can overlap the other calls; inactive means below that.

SMILES	BoNT A protease	BoNT F protease	Anthrax LF prot	PriA SSB inh	Autofluor counter
Cc1cccc(S(=O)(=O)Nc2ccc(-c3ccc4nnc(-c5ccccn5)n4n3)cc2)c1	nt	nt	nt	79	nt
CCC(C)Nc1c2c(nc3c(-c4ccccc4)c(C)nn13)CCC2 (stereo not given)	i	i	i	i	22116
O=C(CCN1CCc2ccccc2C1)c1ccc2c(c1)OCCO2	i	i	i	i	i
CCOC(=O)CNC(=O)C1CCN(c2nc3c(-c4cccc(C)c4)csc3c(=O)[nH]2)CC1	nt	nt	nt	i	nt
COc1ccc(C=NNC(=O)c2ccc(F)cc2)cc1CN1CCc2cc(OC)c(OC)cc2C1C (stereo not given)	nt	nt	nt	i	nt
Cc1cc(NC(=O)CN2CCN(S(=O)(=O)c3ccc(Cl)cc3)CC2)no1	i	i	i	i	19724
N#Cc1nc(COc2ccc(F)cc2)oc1N1CCCCC1	i	i	i	i	i
COc1ccc(OC)c(N/C(C)=C/C(=O)c2ccc(C)o2)c1	?	i	i	nt	20443
CC(=O)c1cccc(NS(=O)(=O)c2cc(OCC(N)=O)c(C)cc2Cl)c1	i	i	i	i	19294
CC(C)(C)c1ccc(Cn2nnc3c(=O)[nH]c(C4CCCN(C(=O)Cc5cccs5)C4)nc32)cc1 (stereo not given)	i	i	i	i	i
CN(C)CCNC(=O)c1ccccc1	i	i	i	i	20030
COc1ccccc1-n1ccnc1SCC(=O)Nc1ccc2c(c1)OCCO2	nt	nt	nt	i	nt
COc1cccc2[nH]c(C(=O)NCCCN3CCCC3=O)cc12	i	i	i	i	i
Cc1ccc(NC(=O)NC2C(NC(=O)Nc3ccc(C)cc3)N(C)C(=O)N2C)cc1 (stereo not given)	?	i	i	i	18428
Cc1cccc(-n2ccnc2SCC(=O)Nc2ccc3c(c2)OCCO3)c1C	nt	nt	nt	49	nt
N#Cc1nc(COc2ccc(Cl)cc2)oc1N1CCCCC1	nt	nt	nt	95	nt
Cc1csc(NC(=O)c2sc3nc(-c4cccs4)ccc3c2N)n1	nt	nt	nt	i	nt
Nc1c(N(CCC2=CCCCC2)C(=O)c2ccc([N+](=O)[O-])o2)c(=O)[nH]c(=O)n1Cc1ccccc1	nt	nt	nt	i	nt
COc1ccc(N2C(=O)CC(N3CCC(c4nc5ccccc5[nH]4)CC3)C2=O)cc1 (stereo not given)	?	i	i	i	22767
O=c1oc2c(CN3CCCCC3)c(O)ccc2cc1-c1nc2ccccc2[nH]1	i	i	i	i	18384
COC(=O)/C=C(\C)NC(=O)c1ccc(F)cc1	i	i	i	i	i
O=C(NCCCn1ccnc1)C(=O)NCC1OCCN1C(=O)c1ccc2c(c1)OCO2 (stereo not given)	nt	nt	nt	71	nt
CCOC(=O)c1sc(NC(=O)C2CCN(S(C)(=O)=O)CC2)c(C(=O)OCC)c1C	nt	nt	nt	i	nt
CC(NCc1ccc(Cl)cc1Cl)C(O)c1ccccc1 (stereo not given)	i	i	i	i	i
CCOc1ccc(S(=O)(=O)N/N=C2/CC(c3ccccc3)Oc3ccccc32)cc1 (stereo not given)	i	i	i	nt	19045
SMILES	BoNT A protease	BoNT F protease	Anthrax LF prot	PriA SSB inh	Autofluor counter
O=C(NCc1ccc(Cl)cc1)c1cc(-c2cccs2)on1	i	i	i	i	16902
O=C(Nc1ncc(S(=O)(=O)c2ccc([N+](=O)[O-])cc2)s1)c1ccc(Cc2ccccc2)cc1	nt	nt	nt	i	nt
Cc1[nH]n(-c2ccccc2)c(=O)c1/C=C1\C=NN=C1c1ccccc1	i	?	i	nt	i
CN1CCN(S(=O)(=O)c2ccc(-c3ccc(Cl)cc3)cc2)CC1	i	i	i	i	20018
O=Cc1ccc(N2N=C(c3ccccc3)CC2c2ccccc2)cc1 (stereo not given)	42	53	i	i	i
CCOCCCn1c(=S)[nH]c2cc(C(=O)N3CCOCC3)ccc2c1=O	i	i	i	i	17022
CCN(CC)C(=O)C1CC(c2ccc(OC)cc2)=NO1 (stereo not given)	i	i	i	i	20968
COc1cc2c(cc1OC)CN(CC(=O)Nc1ccc(S(=O)(=O)N(C)C)cc1)CC2	i	i	i	i	i
Cc1ccc(N2CCCn3c2cc(C)c(C#N)c3=O)cc1C	i	i	i	i	21058
O=c1ncn(-c2cccc(F)c2)c2ncccc12	?	i	i	i	19821
COc1ccc(C)cc1NC(=O)COC(C)=O	i	i	i	i	16638
COc1ccc(-c2nnn(CC(=O)NCCc3c[nH]c4ccccc34)n2)cc1OC	i	i	i	i	21211
Cc1cc(NC(=O)Cc2cccs2)n(-c2ncnc3c2cnn3-c2ccc(C)c(C)c2)n1	nt	nt	nt	i	nt
CCOC(=O)C1=C(C)NC(=O)C(C#N)C1c1ccco1 (stereo not given)	?	i	i	i	18722
CC(=NCCCn1ccnc1)c1c(O)n(C)c(=O)n(C)c1=O	i	i	i	i	19563
O=C(CCc1cccc(Oc2ccc(F)cc2)c1)NC[C@H]1CCCN(c2nccs2)C1	nt	nt	nt	i	nt
COc1ccc(Cc2nnc(NCc3cccnc3)[nH]c2=O)cc1	nt	nt	nt	i	nt
COc1ccccc1N1CCN(CCNC(=O)C(=O)Nc2cc(C)nc3ccccc23)CC1	nt	nt	nt	i	nt
O=C(N1CCOCC1)N1CCCC(c2nc(-c3cccs3)no2)C1 (stereo not given)	i	i	i	i	20689
COCC(=O)Nc1nc2n(n1)C(c1ccc(OC)cc1)CC(c1ccc(OC)cc1)N2 (stereo not given)	?	i	i	i	21259
CCn1c(SCc2nc3ccccc3[nH]2)nnc1-c1ccc(OC)cc1	i	i	i	i	23993
COC(=O)/C=C(\C)NC(=O)c1cccs1	i	i	i	i	18031
CC1(C(=O)CSc2nc3ccccc3s2)CCC(=O)O1 (stereo not given)	i	i	i	i	i
O=C(NCCn1nc(-c2ccco2)ccc1=O)c1c[nH]c2ccccc12	nt	nt	nt	i	nt
CCCN1CCCc2cc(CCNC(=O)C(=O)NCc3ccc(OC)cc3)ccc21	nt	nt	nt	i	nt
SMILES	BoNT A protease	BoNT F protease	Anthrax LF prot	PriA SSB inh	Autofluor counter
O=C(NCCSC1CCOCC1)c1ccc(OC(F)(F)F)cc1	nt	nt	nt	i	nt
COc1ccc(NC(=O)c2cc(-c3ccccc3OC)on2)cc1	i	i	i	i	i
O=C(CSC(=S)N1CCCC1)Nc1ccc(Br)cc1Cl	i	34.9	i	i	?
CCc1nc(C)cn1S(=O)(=O)c1cc(C)c(Cl)cc1C	nt	nt	nt	i	nt
C[C@](O)(CNC(=O)C1CC1)c1ccco1	nt	nt	nt	i	nt
COc1ccc(C(NC(=O)c2ccco2)c2ccc(OC)c(OC)c2)cc1OC	i	i	i	i	i
COc1ccccc1N1CCN(C(=O)Nc2cccc(Cl)c2)CC1	?	i	i	i	17904
Cc1cc2ccccn2c1C(=O)c1ccc(NN)c([N+](=O)[O-])c1	i	i	i	46.8	i
Cc1ccc(OCc2nc(C#N)c(N3CCOCC3)o2)cc1	nt	nt	nt	82	nt
C(=C\c1ccccc1)/CN1CCN(c2ncnc3c2oc2ccccc23)CC1	?	i	i	i	17552
CCOC(=O)c1c(-c2ccccc2)nc2ccccn12	?	i	i	i	22802
